Screens from PubChem.
The list is not random: actives were taken first. Their share in the collection is about 1.7%.
USP10 block: inhibitors of human USP10 deubiquitinase; inhibition, % at 20 µM; AID 1645856, 2021; purified USP10, Ub-rhodamine fluorescence, 60 min; Ubiquitin carboxyl-terminal hydrolase 10 (Homo sapiens), Q14694; 47,000 compounds, 1.1% hits
Target sequence (Q14694 whole entry, looked up): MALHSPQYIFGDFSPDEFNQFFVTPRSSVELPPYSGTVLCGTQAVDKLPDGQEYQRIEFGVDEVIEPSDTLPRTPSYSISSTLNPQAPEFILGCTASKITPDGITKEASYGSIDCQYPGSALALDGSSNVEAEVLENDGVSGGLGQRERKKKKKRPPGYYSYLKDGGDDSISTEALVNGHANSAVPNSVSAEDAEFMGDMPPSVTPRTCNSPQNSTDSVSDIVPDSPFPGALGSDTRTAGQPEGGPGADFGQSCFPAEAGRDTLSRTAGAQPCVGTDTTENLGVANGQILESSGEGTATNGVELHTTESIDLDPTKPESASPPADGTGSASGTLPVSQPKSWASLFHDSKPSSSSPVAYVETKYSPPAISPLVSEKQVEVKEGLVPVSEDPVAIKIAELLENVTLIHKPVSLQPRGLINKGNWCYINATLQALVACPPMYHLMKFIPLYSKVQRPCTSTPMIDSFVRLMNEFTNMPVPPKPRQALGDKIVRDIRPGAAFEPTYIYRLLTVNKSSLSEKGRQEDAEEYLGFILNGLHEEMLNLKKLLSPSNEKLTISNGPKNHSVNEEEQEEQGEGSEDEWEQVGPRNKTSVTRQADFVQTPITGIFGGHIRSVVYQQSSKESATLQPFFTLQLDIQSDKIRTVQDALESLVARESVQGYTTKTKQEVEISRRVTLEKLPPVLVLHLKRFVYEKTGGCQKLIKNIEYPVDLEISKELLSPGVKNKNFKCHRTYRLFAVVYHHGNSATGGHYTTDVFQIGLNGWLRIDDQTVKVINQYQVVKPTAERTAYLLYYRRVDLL
OTUD3 inh: inhibitors of human OTUD3 deubiquitinase. OTU domain-containing protein 3 (Homo sapiens), Q5T2D3. 47,000 compounds, 0.7% hits. purified OTUD3, Ub-rhodamine fluorescence, 2 h. inhibition, % at 25 µM
UCHL1 inh: inhibitors of human UCHL1 deubiquitinase | 47,000 compounds, 0.2% hits | purified UCHL1, Ub-rhodamine cleavage fluorescence | Ubiquitin carboxyl-terminal hydrolase isozyme L1 (Homo sapiens), P09936 | inhibition, % at 20 µM
USP7 inh: inhibitors of human USP7 deubiquitinase; purified USP7, Ub-rhodamine cleavage fluorescence; Ubiquitin carboxyl-terminal hydrolase 7 (Homo sapiens), Q93009; inhibition, % at 20 µM; 47,000 compounds, 0.3% hits
The depositor's hits bear a star. Rule as the data show it: active = inhibition above about 30%; inactive = the rest.

SMILES	USP10 block	OTUD3 inh	UCHL1 inh	USP7 inh
Cc1ccccc1-n1nc(-c2nc(-c3ccncc3)no2)c2ccccc2c1=O	-2	-29	-2	-5
Cc1nc(N)cc(C2(C)CCN(C(=O)C3(C)CCN(C(=O)c4ccccc4)CC3)CC2)n1	0	7	3	6
Cc1cccc(Cl)c1NC(=O)Nc1ccc(NC(=O)c2ccccc2O)cc1	39*	-24	0	10
CC(=O)c1cccc(NC(=O)COC(=O)c2sc3cc(F)ccc3c2Cl)c1	31*	0	5	10
O=C(CC1N=C(N2CCN(c3ccccc3)CC2)NC1=O)Nc1ccccc1 (centres undefined)	0	16	-1	2
COc1ccc(C(=O)CCN2CCN(c3ccccc3F)CC2)cc1	0	6	0	4
COc1ccccc1C1c2[nH]c3ccccc3c2C[C@H]2C(=O)N(C3CCCCC3)CC(=O)N12 (some centres undefined)	1	-7	11	8
CC(C)(C)c1ccc(C2CC(=O)C3=C(C2)Nc2ccccc2N(C(=O)CCC(=O)O)C3c2cccc([N+](=O)[O-])c2)cc1 (centres undefined)	33*	-13	-1	-10
CC(=O)c1ccc(NC(=O)CSc2ccc3nnc(-c4ccncc4)n3n2)cc1	-2	-8	1	-1
O=C(Cn1cnc(-c2noc(-c3ccc(F)cc3)n2)c1)Nc1ccccc1F	26	10	7	15
O=C(Cn1cnc(-c2ccccc2)cc1=O)Nc1ccc(Oc2ccccc2)cc1	20	14	3	16
Cc1nn(-c2ccc(C(=O)NCc3ccccc3)cc2)c2c1C(=O)CCC2	0	-1	-4	-5
COC(=O)c1ccc2c(=O)n(CCCCCC(=O)NCCc3ccccc3Cl)c(=O)[nH]c2c1	53*	-2	0	15
Cc1nn(-c2ccccc2)c2c1N=C1C(Cl)=CC(Cl)=CN1C21C(=O)Nc2ccccc21 (centres undefined)	4	12	15	65*
CCCn1nc(-n2cnnc2)c(NC(=O)c2ccccc2C)c1C	-5	3	1	2
O=C(NCc1ccccc1Cl)C1CCN(c2ccc(-c3ccccc3)nn2)CC1	30*	10	-1	9
O=c1c2cnc(N3CCCCC3)nc2ccn1Cc1ccc2c(c1)OCO2	-4	-2	0	3
Cc1cccc(CCN2C(=O)CCc3c(C)nc(C4CCCNC4)nc32)c1 (centres undefined)	0	16	4	33*
CCC(C)N1CNc2c(c(=O)[nH]c(=O)n2Cc2ccco2)C1 (centres undefined)	31*	13	29	12
Nc1c(-c2ccc(Cl)cc2)cnc2nc(Sc3ncc(C(F)(F)F)cc3Cl)nn12	23	30*	2	9
O=C(CCc1ccccc1)N1C[C@@H]2CN(S(=O)(=O)c3ccccc3)C[C@@H]2C1	0	2	-2	-1
COc1ccc(C(=O)Nc2sc3c(c2C(=O)NCc2cccnc2)CCCC3)cc1	-15	40*	1	0
Cc1ccccc1OCC(=O)Nc1ccc(O)c(-c2nc3ccccc3o2)c1	-3	-41	-8	3
CC1(C)CCCC2=C1CC(C)(C)C(N(C(=O)/C=C/C(=O)O)c1ccccc1)C2 (centres undefined)	34*	41*	0	1
O=C1C=C(O)c2c(O)cccc2C1=O	14	14	23	-114
SMILES	USP10 block	OTUD3 inh	UCHL1 inh	USP7 inh
Cc1cc(C(=O)N2CCOC3(CC=CCN(CCc4ccccc4)C3=O)C2)n2nccc2n1 (centres undefined)	0	76*	3	2
CC1NC(=O)C(CC(N)=O)NC(=O)C(C(C)O)NC(=O)C(Cc2ccc(O)cc2)NC(=O)C(C(C)C)NC(=O)C(NC(=O)CC(O)CCCCCCCCCCCCN=C(N)N)C(C)OC1=O (centres undefined)	-7	73*	4	-22
COc1cc(NC(=O)Cn2c(=O)n(CC3CCC(C(=O)NC4CCCC4)CC3)c(=O)c3ccccc32)cc(OC)c1 (centres undefined)	12	43*	5	12
COc1ccc(OC)c2c(C)cc(N3CC(C)CC(C)C3)nc12 (centres undefined)	15	30*	22	-33
CC(C)CCn1c(=O)c2ccccc2n2c(CCC(=O)NCc3ccccc3Cl)nnc12	-7	0	-1	-62
O=C(Cn1c(-c2nc(-c3ccccc3)no2)cccc1=O)Nc1ccccc1	11	5	0	11
Cc1c(O)cc(O)cc1O	-11	48*	-155	-138
CC1c2ccsc2CCN1S(=O)(=O)c1cc(C(F)(F)F)cc(C(F)(F)F)c1 (centres undefined)	7	8	4	8
COc1ccc(-c2cc3nc([C@H](C)NC(=O)Cc4cc(F)ccc4F)nn3cn2)cc1	37*	29	22	46*
Nc1c(C(=O)NCc2ccc3c(c2)OCO3)nnn1Cc1ccc(Br)cc1F	31*	22	7	16
COc1ccc(NC(=O)CC(=O)c2ccc([N+](=O)[O-])cc2)cc1S(=O)(=O)Nc1ccc(Cl)cc1	49*	13	4	18
COCCCNC(=O)c1c(NC(=O)c2csnn2)sc2c1CCC2	-9	-20	-39	-37
COc1ccc(CCN2CCOc3nc4c(C)cccc4cc3C2)cc1OC	-5	3	2	0
O=C(Nc1cccnc1)C1c2ccccc2C(=O)N(Cc2ccccc2)C12CCCC2 (centres undefined)	5	-20	0	-58
COc1cc(O)c2c(c1)COC(=O)c1c(O)cc(C)cc1O2	1	17	1	1
CC(=O)C1=C(O)[C@]2(O)C(=O)c3c(c(C)c4ccc(C)c(O)c4c3O)C[C@H]2[C@@H](N)C1=O	-9	67*	66*	58*
Nc1c(-c2ccc(Cl)cc2)cnc2cc(-c3ccc(Cl)c(Cl)c3)nn12	7	0	-3	7
COc1ccc2c(Cl)c(C(=O)Nc3ccc(S(=O)(=O)N(C)Cc4ccccc4)cc3)sc2c1	42*	-4	1	9
O=C(Nc1ccc(NC(=O)c2ccccc2O)cc1)Nc1ccc(OCc2ccccc2)cc1	61*	-60	4	30
COc1ccc(-c2ocnc2C(=O)Nc2ccccc2F)cc1OC	0	37*	6	5
O=C(Nc1cccc(Cl)c1)N1CCC(c2nc(-c3cccnc3)no2)CC1	1	-7	0	2
